According to PubChem BioAssay (NCI):
The panel holds about 79,000 compounds, 15% with a hit somewhere; the sample as a whole holds those more often. Unmarked numbers belong to inactive results. The source made the active and inactive calls. Cut-off read from the data, not from the text of the source: active = growth inhibition above about 70%; inactive = the rest.

Assay: NCI Yeast Anticancer Drug Screen. Data for the bub3 strain (AID 167)
Details: S. cerevisiae bub3 mutant strain, hits give high values
Description: Growth inhibition of yeast strains with defined genetic alterations is measured as a screen for potential anti-cancer activity. Selected strains with alterations in DNA damage repair or cell cycle control were exposed to compounds and growth inhibition was measured relative to vehicle treated controls. The strain used in this assay is bub3

[1] = at 5.0 µM (retest, dose inferred, filed as 0.5)
[2] = at 50.0 µM (retest, dose inferred, filed as 5.0)

Compound | growth inhibition (at 1.2 µM) [%] | growth inhibition (at 3.7 µM) | growth inhibition [1] [%] | growth inhibition (at 11.0 µM) | growth inhibition (at 33.0 µM) | growth inhibition [2] | growth inhibition (at 50.0 µM) | growth inhibition (at 100.0 µM)
COc1ccccc1C(=O)OCC1CCCN2CCCCC12 (stereo not given) | -9 | -20% | 7 | 31% | 97% (active) | 91% (active) | 90.8% (active) | 97% (active)
NC(=O)NN=C(CS)CS | 0 | -7% | -3 | 3% | 14% | 15% | 27.4% | 56%
O=C(c1cc(Br)ccc1O)c1cc(Br)ccc1O | 17 | 90% (active) | 5 | 99% (active) | 99% (active) | 99% (active) | 99.2% (active) | 99% (active)
CCC/C(Cl)=N\OC(=O)Nc1ccc(Br)cc1 | 1 | 17% | -48 | 63% | 94% (active) | 99% (active) | 87.6% (active) | 96% (active)
CC(=O)OC1CCC2(C)C(=CCC3C4CCC5(OC6CC(C)CN(C(C)=O)C6C5C)C(C)=C4C(=O)C32)C1 (stereo not given) | -2 | -23% | 32 | 24% | 96% (active) | 98% (active) | 81.2% (active) | 95% (active)
